Results on four compounds are retold here after PubChem BioAssay.

A short description of experiment [1]: yeast TOR pathway RPL19A-GFP modulators, primary screen, cell-based, S. cerevisiae, multiplex flow cytometry (AID 1862; in the data active means percent of DMSO control GFP below about 86%;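 further: lower values mimic rapamycin by blocking the RPL19A rise seen in DMSO cells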). The settings on record: S. cerevisiae RPL19A-GFP strain, flow cytometry fluorescence, 3 h; at 10 µM; stronger effect = lower value. (In general: In flow cytometry, cells or beads pass a laser one at a time.)
Experiment [2] in a line: modulators of MEP2-GFP levels in yeast, primary screen, S. cerevisiae, multiplex flow cytometry (AID 1867;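 active means GFP response, as percent of the DMSO control, above the screen-wide mean plus 3 SD, about 139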;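 further: median GFP channel fluorescence of barcode-gated MEP2-GFP cells measured by flow cytometry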). Particulars: S. cerevisiae MEP2-GFP strain, 3 h, at 10 µM, stronger effect = higher value, 100% means same as DMSO wells.
Experiment [3] is described as follows: modulators of CIT2-GFP expression in yeast, primary screen, S. cerevisiae, GFP fusion, multiplex flow cytometry (AID 1870;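 active means percent response above a set limit, the screen-wide mean plus 3 SD, cut at about 130% in these data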;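 further: barcoded CIT2-GFP strain pooled with four other GFP strains with rapamycin as positive control; median GFP fluorescence per well over plate mean of DMSO wells so 100% = DMSO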). Particulars: 3 h, at 10 µM, stronger effect = higher value.
Experiment [4] is described as follows: modulators of LAP4-GFP expression in yeast, primary screen, S. cerevisiae, multiplex flow cytometry (AID 1873;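 active means GFP signal, as percent of the solvent control, above the screen mean plus 3 SD, about 149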). The settings on record: 3 h, at 10 µM, stronger effect = higher value.
The nature of experiment [5]: modulators of AGP1-GFP expression in yeast TOR pathway, primary screen, cell-based, multiplex flow cytometry, S. cerevisiae (AID 1887;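 active means GFP signal above the screen-wide mean plus 3 SD, that is over about 124.5% of the solvent control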;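 further: AGP1-GFP fusion strain of S. cerevisiae within a five-strain barcoded multiplex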). Particulars: 3 h, at 10 µM, stronger effect = higher value.
A short description of experiment [6]: inhibitors of CD8+ T cell-vesicle binding, pilot screen, LFA-1/ICAM-1 modulator project, MLPCN validation set, flow cytometry (AID 2523;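 active means response below a set limit, under 55% cells CD8-positive and vesicle-bound, and CD8 cells' 90th-percentile brightness under 279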;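 on vesicle binding response: mean PE anti-B7-1 fluorescence of CD8+ cells relative to row control; 100% = QL9-loaded vesicles with DMSO vehicle in the same plate row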). The settings on record: 2C mouse CD8+ T cells, at 7 µM, stronger effect = lower value; double positive events: measured here: CD8+/vesicle+ event percentage.
Experiment [7] concerns the target Integrin beta-1 (Homo sapiens) + Integrin alpha-4 (Homo sapiens) (UniProt P13612+P05556). Briefly: inhibition of HUTS-21 binding to VLA-4, pilot screen, VLA-4 allosteric modulator project, U937 cells, HUTS-21 mAb, flow cytometry, validation set (AID 2674;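 active means inhibition above 50%, about 3 SD of the validation set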;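 further: antibody binding induced by the VLA-4 ligand LDV present at three times its Kd; 0% = LDV ligand with antibody and no compound and 100% = antibody without LDV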). The settings on record: HUTS-21 LIBS mAb binding, at 6.7 µM, stronger effect = higher value, binding induced by LDV ligand.

A short description of experiment [8]: superoxide lowering in aged yeast cells, pilot screen, validation compound set (AID 2706;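 active means superoxide response below 65% of plate, a cut near 3 SD across the whole screen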;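 further: yeast exposed to compound for one week at 30 degrees C before staining; 100% = mean of all compound wells on the same plate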). The settings on record: S. cerevisiae aging, superoxide DHE fluorescence; at 10 µM; stronger effect = lower value.
Experiment [9] deals with Beta-adrenergic receptor kinase 1 (Homo sapiens) (UniProt P25098). Briefly: GRK2 binders displacing RNA aptamer, biochemical, validation, human GRK2, bead flow cytometry (AID 488806;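 active means aptamer binding inhibition above 30%, about 3 SD of noise from non-fluorescent compounds; inactive means inhibition at or below 30%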). The settings on record: bead-bound GRK2, FAM-aptamer displacement, at 10 µM, stronger effect = higher value.
Experiment [10] concerns the target Beta-2 adrenergic receptor (Homo sapiens) (UniProt P07550). As to the kind of experiment: beta2AR agonists driving receptor internalization, pilot screen, cell-based, FAP fluorogen, flow cytometry, validation set (AID 504459;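 active means percent response above 42, roughly 3 SD of non-fluorescent test compounds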;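 further: agonist-driven loss of surface beta2AR via internalization measured by FAP dye flow cytometry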). The settings on record: Am2.2-beta2AR cells, FAP surface receptor flow cytometry; at 10 µM; stronger effect = higher value.
The target in experiment [11] is AP-2 complex subunit beta (Homo sapiens) (UniProt P63010). Briefly: inhibitors of arrestin peptide binding to AP2, pilot screen, biochemical, validation set, GST-AP2 beads, flow cytometry (AID 504541;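 active means inhibition above 54%, about 3 SD of non-fluorescent compounds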;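 further: AP2 carries R879A mutation and is captured from E. coli lysate; bead-bound FITC arrestin peptide fluorescence measuring arrestin peptide binding to AP2; 0% = DMSO wells and 100% = excess unlabeled arrestin peptide control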). Particulars: FITC arrestin peptide, at 10 µM, stronger effect = higher value, AP2 beta2 appendage fragment, R879A mutant.
The nature of experiment [12]: yeast V-ATPase proton transport modulators, S. cerevisiae, pHLuorin, HTS validation (AID 504600; in the data active means response above about 15%;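 further: plate controls were DMSO for no effect and reference compound for full effect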). The settings on record: S. cerevisiae pHLuorin cytosolic pH, at 10 µM, stronger effect = higher value.
The subject of experiment [13] is anti-desmoglein-3 scFv antibody binding to human DSG3. As to the kind of experiment: inhibitors of anti-DSG3 scFv binding to DSG3, pilot screen, biochemical, validation compound set, bead-based, flow cytometry (AID 588368;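 active means binding below the plate cutoff, the plate median minus 3 SD, with a reading above zero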;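 further: signal is the median channel fluorescence of bead-bound GFP antibody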). Particulars: Protein G beads, DSG3-Fc, scFv-GFP binding, at 10 µM, stronger effect = lower value.
A short description of experiment [14]: inhibitors of fungal efflux pumps CDR1, CDR2, MDR1, pilot screen, validation compound set, multiplex, phenotypic (AID 588506).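 Further: Nile Red retained in cells so higher fluorescence means more efflux inhibition; 0 = negative control wells and 1 = enniatin B 25 µM full block.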 Particulars: S. cerevisiae pump-expressing triplex, Nile Red efflux flow cytometry; at 10 µM; stronger effect = higher value; the pumps come from Candida albicans.
The target of experiment [15] is ATP-binding cassette sub-family B member 6 (Homo sapiens) (UniProt Q9NP58). As to the kind of experiment: ABCB6 transporter inhibitors, pilot screen, K562-ABCB6 cells, flow cytometry, validation set (AID 588550;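 active means inhibition above the screen-wide mean plus 3 SD, about 51%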;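 further: 0% = DMSO wells and 100% = benzethonium chloride 70 µM positive control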). Particulars: K562-ABCB6 porphyrin accumulation, 1 h, at 10 µM, stronger effect = higher value.
Experiment [16] can be described thus: promoters of myeloid differentiation in arrested cells, primary screen, cell-based, GFP/MAC1 double positive, flow cytometry, validation set (AID 588685;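 active means differentiation response of at least 50%, scaled between solvent and reference control, from cells with both markers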;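 further: compound exposure lasts four days before antibody staining and flow analysis; 0% = DMSO wells and 100% = 5 µM fulvestrant positive control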). Particulars: ER-HoxA9 marrow cells, stronger effect = higher value, normalized: vehicle 0, fulvestrant 100.

Usually inhibition stands for the change of the read-out against control, counted positive when it falls.

Molecules are shown by their SMILES. Records with an inconclusive call do not appear. Calls of active or inactive are those of the source.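 How the source made its calls, unless noted: active means efflux inhibition above 0.42, the validation set average plus 4 SD; inconclusive means no clear call, values can overlap the other calls; inactive means the rest.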

Chain of Beta-adrenergic receptor kinase 1 (Homo sapiens) (P25098 whole entry, looked up): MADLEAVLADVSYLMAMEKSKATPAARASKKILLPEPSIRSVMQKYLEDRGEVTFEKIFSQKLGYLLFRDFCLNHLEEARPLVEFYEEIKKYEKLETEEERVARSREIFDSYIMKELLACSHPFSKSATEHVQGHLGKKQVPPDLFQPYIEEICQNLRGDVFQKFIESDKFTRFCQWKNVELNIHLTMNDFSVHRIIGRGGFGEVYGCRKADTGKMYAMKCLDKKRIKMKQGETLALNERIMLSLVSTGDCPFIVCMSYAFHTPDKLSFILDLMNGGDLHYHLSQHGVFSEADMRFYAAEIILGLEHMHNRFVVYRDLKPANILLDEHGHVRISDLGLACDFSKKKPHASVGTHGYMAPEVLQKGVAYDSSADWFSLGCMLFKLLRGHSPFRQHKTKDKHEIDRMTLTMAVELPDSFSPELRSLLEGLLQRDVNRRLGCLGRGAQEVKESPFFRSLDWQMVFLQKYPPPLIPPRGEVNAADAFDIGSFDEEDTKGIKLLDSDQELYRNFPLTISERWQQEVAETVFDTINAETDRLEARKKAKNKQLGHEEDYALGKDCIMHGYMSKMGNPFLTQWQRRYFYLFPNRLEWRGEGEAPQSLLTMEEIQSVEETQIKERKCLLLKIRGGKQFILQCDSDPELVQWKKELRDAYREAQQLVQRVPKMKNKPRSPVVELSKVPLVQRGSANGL
Chain of ATP-binding cassette sub-family B member 6 (Homo sapiens) (Q9NP58 whole entry, looked up): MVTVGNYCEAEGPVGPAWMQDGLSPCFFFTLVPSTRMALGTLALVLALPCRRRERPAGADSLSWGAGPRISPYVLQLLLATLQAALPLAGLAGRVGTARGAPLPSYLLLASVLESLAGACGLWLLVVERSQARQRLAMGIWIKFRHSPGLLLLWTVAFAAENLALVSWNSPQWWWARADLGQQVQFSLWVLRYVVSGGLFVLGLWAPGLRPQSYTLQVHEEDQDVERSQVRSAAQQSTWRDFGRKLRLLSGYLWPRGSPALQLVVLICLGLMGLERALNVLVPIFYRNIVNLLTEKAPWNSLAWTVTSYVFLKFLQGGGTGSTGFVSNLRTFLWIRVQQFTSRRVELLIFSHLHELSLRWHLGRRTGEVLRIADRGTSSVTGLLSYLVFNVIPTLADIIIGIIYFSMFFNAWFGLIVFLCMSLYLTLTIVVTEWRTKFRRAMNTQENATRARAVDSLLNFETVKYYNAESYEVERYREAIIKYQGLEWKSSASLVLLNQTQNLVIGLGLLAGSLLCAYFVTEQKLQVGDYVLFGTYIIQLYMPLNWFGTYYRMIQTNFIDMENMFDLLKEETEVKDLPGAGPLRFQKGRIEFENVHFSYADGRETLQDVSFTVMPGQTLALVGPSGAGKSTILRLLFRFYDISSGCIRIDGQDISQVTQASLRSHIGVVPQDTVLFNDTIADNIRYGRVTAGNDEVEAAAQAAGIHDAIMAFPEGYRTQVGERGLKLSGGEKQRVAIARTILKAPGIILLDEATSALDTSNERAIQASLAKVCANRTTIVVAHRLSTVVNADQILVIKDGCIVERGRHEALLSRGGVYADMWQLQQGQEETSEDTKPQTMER
Chain of AP-2 complex subunit beta (Homo sapiens) (P63010 whole entry, looked up, the tested form may be a part, one chain of several): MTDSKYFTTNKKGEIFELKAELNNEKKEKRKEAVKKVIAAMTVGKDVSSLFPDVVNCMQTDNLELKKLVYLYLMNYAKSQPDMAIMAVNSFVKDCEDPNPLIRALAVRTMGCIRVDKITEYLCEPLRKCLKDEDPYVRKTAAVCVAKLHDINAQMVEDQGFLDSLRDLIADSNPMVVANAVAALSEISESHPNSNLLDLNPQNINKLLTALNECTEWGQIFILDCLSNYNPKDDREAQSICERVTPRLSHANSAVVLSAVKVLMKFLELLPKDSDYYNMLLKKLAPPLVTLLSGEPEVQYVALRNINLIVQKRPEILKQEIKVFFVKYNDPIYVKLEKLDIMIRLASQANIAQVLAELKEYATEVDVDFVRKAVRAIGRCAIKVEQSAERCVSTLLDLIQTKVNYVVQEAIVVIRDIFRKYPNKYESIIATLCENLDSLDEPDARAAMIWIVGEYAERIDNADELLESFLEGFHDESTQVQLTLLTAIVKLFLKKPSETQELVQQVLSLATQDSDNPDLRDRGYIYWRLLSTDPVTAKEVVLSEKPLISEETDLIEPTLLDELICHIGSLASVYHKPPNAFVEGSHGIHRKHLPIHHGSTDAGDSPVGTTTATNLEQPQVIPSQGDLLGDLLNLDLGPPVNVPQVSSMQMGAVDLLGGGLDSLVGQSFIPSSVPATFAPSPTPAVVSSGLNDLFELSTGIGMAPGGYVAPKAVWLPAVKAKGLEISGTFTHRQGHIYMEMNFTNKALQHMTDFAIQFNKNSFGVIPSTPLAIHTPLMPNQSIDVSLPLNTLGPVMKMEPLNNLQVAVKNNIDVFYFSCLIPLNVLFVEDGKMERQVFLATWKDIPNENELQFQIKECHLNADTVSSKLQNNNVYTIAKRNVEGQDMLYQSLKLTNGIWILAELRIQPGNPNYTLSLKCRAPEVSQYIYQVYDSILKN
Chain of Beta-2 adrenergic receptor (Homo sapiens) (P07550 whole entry, looked up): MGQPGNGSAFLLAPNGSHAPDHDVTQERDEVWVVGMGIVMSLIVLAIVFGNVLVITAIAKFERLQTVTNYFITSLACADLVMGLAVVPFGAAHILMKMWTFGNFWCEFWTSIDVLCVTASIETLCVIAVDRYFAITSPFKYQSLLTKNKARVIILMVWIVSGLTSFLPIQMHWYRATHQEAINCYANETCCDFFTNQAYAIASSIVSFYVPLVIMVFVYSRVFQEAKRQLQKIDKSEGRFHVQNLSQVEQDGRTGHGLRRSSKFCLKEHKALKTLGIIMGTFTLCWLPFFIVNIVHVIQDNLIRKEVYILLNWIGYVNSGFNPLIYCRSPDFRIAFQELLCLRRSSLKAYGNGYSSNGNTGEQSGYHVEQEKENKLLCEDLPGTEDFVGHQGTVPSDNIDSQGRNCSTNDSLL
Chain of Integrin beta-1 (Homo sapiens) + Integrin alpha-4 (Homo sapiens) (P05556 whole entry, looked up): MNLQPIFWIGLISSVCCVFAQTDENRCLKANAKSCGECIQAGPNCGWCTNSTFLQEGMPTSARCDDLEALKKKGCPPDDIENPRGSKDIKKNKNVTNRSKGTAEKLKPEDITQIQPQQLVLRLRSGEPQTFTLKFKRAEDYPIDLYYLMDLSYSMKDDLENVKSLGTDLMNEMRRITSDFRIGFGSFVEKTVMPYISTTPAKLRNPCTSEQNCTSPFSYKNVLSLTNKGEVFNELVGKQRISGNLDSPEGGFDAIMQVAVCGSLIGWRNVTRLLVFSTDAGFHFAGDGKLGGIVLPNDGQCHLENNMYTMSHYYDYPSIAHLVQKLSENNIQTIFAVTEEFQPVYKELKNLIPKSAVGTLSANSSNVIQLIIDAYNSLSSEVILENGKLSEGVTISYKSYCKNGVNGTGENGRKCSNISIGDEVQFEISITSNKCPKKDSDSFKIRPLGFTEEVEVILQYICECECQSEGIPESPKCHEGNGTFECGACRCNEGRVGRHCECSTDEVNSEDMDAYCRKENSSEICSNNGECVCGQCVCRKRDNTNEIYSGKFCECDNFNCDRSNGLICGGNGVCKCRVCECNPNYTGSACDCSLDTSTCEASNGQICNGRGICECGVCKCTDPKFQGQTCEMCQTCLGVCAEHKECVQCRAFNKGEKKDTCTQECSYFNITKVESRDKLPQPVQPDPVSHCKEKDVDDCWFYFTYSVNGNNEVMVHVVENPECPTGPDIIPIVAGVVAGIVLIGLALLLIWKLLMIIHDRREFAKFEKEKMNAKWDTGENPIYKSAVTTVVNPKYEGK
Chain of Integrin beta-1 (Homo sapiens) + Integrin alpha-4 (Homo sapiens) (P13612 whole entry, looked up): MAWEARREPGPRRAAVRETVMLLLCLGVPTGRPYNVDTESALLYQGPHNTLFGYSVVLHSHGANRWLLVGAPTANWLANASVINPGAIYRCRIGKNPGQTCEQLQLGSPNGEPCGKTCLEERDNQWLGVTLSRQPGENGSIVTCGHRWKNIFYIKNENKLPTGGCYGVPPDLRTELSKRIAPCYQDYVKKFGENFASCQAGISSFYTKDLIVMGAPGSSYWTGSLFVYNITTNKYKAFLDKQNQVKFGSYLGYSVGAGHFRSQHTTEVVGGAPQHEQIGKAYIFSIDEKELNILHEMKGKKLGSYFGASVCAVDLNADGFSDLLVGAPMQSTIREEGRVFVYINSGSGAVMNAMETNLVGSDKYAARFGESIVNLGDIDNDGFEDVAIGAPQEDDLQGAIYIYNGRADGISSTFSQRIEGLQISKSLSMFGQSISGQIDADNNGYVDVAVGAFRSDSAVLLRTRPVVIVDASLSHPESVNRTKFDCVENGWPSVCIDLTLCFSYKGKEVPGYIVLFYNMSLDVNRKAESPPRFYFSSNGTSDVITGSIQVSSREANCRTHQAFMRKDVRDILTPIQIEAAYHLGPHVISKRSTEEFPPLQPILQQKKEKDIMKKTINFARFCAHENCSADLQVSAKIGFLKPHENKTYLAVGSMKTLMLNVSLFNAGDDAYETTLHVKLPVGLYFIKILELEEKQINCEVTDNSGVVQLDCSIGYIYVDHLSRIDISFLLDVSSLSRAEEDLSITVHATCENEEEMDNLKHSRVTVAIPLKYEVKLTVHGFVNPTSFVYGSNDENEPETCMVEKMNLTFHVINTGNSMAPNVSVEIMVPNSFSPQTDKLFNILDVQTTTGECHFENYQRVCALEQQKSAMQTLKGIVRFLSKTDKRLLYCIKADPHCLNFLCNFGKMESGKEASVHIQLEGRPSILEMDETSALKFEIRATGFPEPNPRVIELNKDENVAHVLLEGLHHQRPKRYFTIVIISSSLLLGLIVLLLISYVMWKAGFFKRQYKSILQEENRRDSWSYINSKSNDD

`O=C(CCC(=O)NCCO)NCCO`: in [1], the percent of DMSO control GFP was 101% (inactive). Moreover, the GFP response vs DMSO in experiment [2] is 104% (inactive); in experiment [4], 108% (inactive). Further, the percent response of DMSO control in experiment [3] is 97.7% (inactive). Moreover, the GFP response, % of DMSO in [5] is 111% (inactive). In experiment [6], this compound had a double positive events of 61.3%. Moreover, the vesicle binding response in experiment [6] was 174% (inactive). The values for the inhibition in experiment [7], in experiment [11] and in [15] were -1.12% (inactive), -1.09% (inactive) and 2% (inactive), respectively. Besides, in experiment [8], the superoxide response (% of plate) was 95.4% (inactive). Besides, in experiment [9], the aptamer binding inhibition was 7% (inactive). The response is -19.9% (inactive) in experiment [10] and -3.85% (inactive) in [12]. In experiment [13], the binding (% of control) is 100% (inactive). In [14], the efflux inhibition (fraction of control) is 0.04 (inactive). In experiment [16], the differentiation response was -1.05% (inactive).
As to `Cc1ccc(SCC(=O)Nc2nccs2)cc1`, the percent of DMSO control GFP in experiment [1] was 101% (inactive). The results for the GFP response vs DMSO in experiment [2] and in experiment [4] were 105% (inactive) and 120% (inactive), respectively. Moreover, in experiment [3], the percent response of DMSO control is 98.6% (inactive). In experiment [5], the GFP response, % of DMSO is 99.7% (inactive). In addition, the double positive events in [6] amounted to 60.5%. Also, in experiment [6], the vesicle binding response was 4850% (inactive). In addition, the results for the inhibition in experiment [7], in experiment [11] and in experiment [15] were 6.4% (inactive), -4.67% (inactive) and 4% (inactive), respectively. Further, the superoxide response (% of plate) in experiment [8] was 110% (inactive). For the same compound, the aptamer binding inhibition in experiment [9] was 4% (inactive). Also, the values for the response in experiment [10] and in [12] were -0.63% (inactive) and -0.83% (inactive), respectively. In addition, the binding (% of control) in experiment [13] is 95.3% (inactive). The efflux inhibition (fraction of control) in [14] is -0.24 (inactive). In addition, the differentiation response in experiment [16] is -2.4% (inactive).
Take `Cc1[nH]nc(-c2ccc(O)cc2O)c1Oc1ccccc1`: the percent of DMSO control GFP in experiment [1] was 106% (inactive). In addition, the GFP response vs DMSO is 100% (inactive) in experiment [2] and 93.3% (inactive) in experiment [4]. In addition, the percent response of DMSO control in [3] was 114% (inactive). The GFP response, % of DMSO in [5] is 103% (inactive). In addition, the double positive events in experiment [6] is 61.9%. Also, the vesicle binding response in experiment [6] is 53.1% (inactive). The inhibition is 4.73% (inactive) in experiment [7], -10.9% (inactive) in experiment [11] and 3% (inactive) in [15]. The superoxide response (% of plate) in experiment [8] is 95.8% (inactive). The aptamer binding inhibition in experiment [9] was 1% (inactive). Also, the response in [10] is -4.61% (inactive); in experiment [12], -4.45% (inactive). Also, the binding (% of control) in [13] was 96.3% (inactive). For the same compound, the efflux inhibition (fraction of control) in experiment [14] is -0.32 (inactive). Further, in experiment [16], the differentiation response is 8.06% (inactive).
Regarding `COc1cc(C2Nc3ccccc3C(=O)N2c2ccccc2)ccc1O` (stereo not drawn), the percent of DMSO control GFP in experiment [1] was 109% (inactive). Also, the GFP response vs DMSO in [2] was 108% (inactive); in experiment [4], 93.3% (inactive). The percent response of DMSO control in experiment [3] was 116% (inactive). Also, the GFP response, % of DMSO in [5] is 103% (inactive). The compound further gave a double positive events in [6] of 62.9%. In addition, the vesicle binding response in experiment [6] is 256% (inactive). The values for the inhibition in experiment [7], in [11] and in experiment [15] were 3.7% (inactive), -6.11% (inactive) and 3% (inactive), respectively. Further, the superoxide response (% of plate) in experiment [8] was 90% (inactive). In addition, the aptamer binding inhibition in experiment [9] is 0% (inactive). Moreover, the response in experiment [10] is -10.2% (inactive); in [12], 61.2% (active). The binding (% of control) in experiment [13] is 99.7% (inactive). Further, the efflux inhibition (fraction of control) in experiment [14] is 0.18 (inactive). The differentiation response in experiment [16] is 9.04% (inactive).
